According to PubChem BioAssay AID720513 (Broad Institute, 2013):
In all, about 2,100 compounds went through this assay and about 480 (23%) were called active. About 5% were inconclusive and are not listed.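 Rule for the calls: active = fitted curve reaches 40% activation at or below the top valid concentration, in every replicate test; inconclusive = replicate tests disagree on the call; inactive = the rest, including activity in the opposite direction.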 These entries were drawn from the full list. Potency and affinity values are given separately.

Assay: activators raising PGC1a acetylation in cells, dose response, cell-based, cherry-picked samples, set 6 (AID 720513);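 note: cells made to overexpress flag tagged PGC1a plus GCN5 acetyltransferase by viral infection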
Conditions: U2OS PGC1a acetylation AlphaLISA, overnight, 0 = neutral, -100 = inhibitor control; series mostly up to 19.5 µM; activation (acetylation increase): at the top concentration

Activation (acetylation increase), inactive:
COC(=O)c1ccc(Cl)c(NC(C)=O)c1 14.3%
Cc1cc(C(=O)OCC(=O)N(C)c2ccccc2)ccc1[N+](=O)[O-] 10.2%
CCOc1cc(CNC2CCCC2)cc(Cl)c1OCc1ccc(F)cc1 -105%
O=C(C[C@H]1CC[C@@H](NS(=O)(=O)c2ccc(F)cc2)[C@H](CO)O1)N1CCN(c2ccccc2)CC1 24.9% [at 21 µM]
O=C(C[C@@H]1CC[C@@H](NS(=O)(=O)c2ccc(F)cc2)[C@H](CO)O1)N1CCN(c2ccccc2)CC1 26.8%
C=CC[C@@H](CC(=O)N[C@@H](CO)Cc1ccccc1)C(=O)N[C@@H](COC(=O)[C@@H](CC=C)CC(=O)OC(C)(C)C)Cc1c[nH]c2ccccc12 22.7%
COc1ccc(NC(=O)Nc2ccc3c(c2)CC(=O)N([C@H](C)CO)C[C@H](C)[C@@H](CN(C)CC2CCCCC2)O3)cc1 19.9%
Cc1nc(SCC(=O)OCc2ccccc2)c(C#N)c(-c2ccccc2)c1C(=O)Nc1ccccc1 10.7%
CNC(=O)COC(=O)c1cc(-c2ccco2)nc2ccccc12 21.4% [at 10 µM]
COCC(=O)N1CC(=O)N2[C@@H](CO)[C@H](c3ccc(-c4ccncc4)cc3)[C@@H]2C1 -19.7%
O=C(NCc1cccc(Cl)c1)c1ccc(-n2ccnc2)c2ccoc12 -31.3%
O=C(Nc1cccc(OC(F)(F)F)c1)c1ccc(-c2cccnc2)c2ccoc12 14.6%
CC(Oc1ccc2c3c(c(=O)oc2c1)CCC3)C(=O)N[C@@H](Cc1ccccc1)C(=O)O (stereo partly specified) 2.57%
Nc1ncnc(NCc2ccc(F)cc2)c1[N+](=O)[O-] -6.18%
COc1ccccc1-c1ccc([C@@H]2[C@@H]3CN(S(=O)(=O)c4ccc(-c5ccccc5)cc4)C[C@H]2N3)cc1 -95.8%
N#Cc1cccc(-c2ccc([C@@H]3[C@@H]4CN(S(=O)(=O)c5ccc(-c6ccccc6)cc5)C[C@H]3N4)cc2)c1 -102%
O=S(=O)(c1ccc(-c2ccccc2)cc1)N1C[C@@H]2N[C@H](C1)[C@@H]2c1ccc(-c2cccnc2)cc1 -89.6%
O=C(C1CCCCC1)N1C[C@@H]2N[C@H](C1)C2c1ccc(-c2cccc(F)c2)cc1 (stereo partly specified) 12.9%
N#Cc1ccc(-c2ccc([C@@H]3[C@@H]4CN(S(=O)(=O)c5ccc(-c6ccccc6)cc5)C[C@H]3N4)cc2)cc1 -96.9% [at 21 µM]
COc1cccc(-c2ccc(C3[C@@H]4CN(C(=O)C5CC5)C[C@H]3N4)cc2)c1 (stereo partly specified) -20.8%
COc1cccc(S(=O)(=O)N2C[C@@H]3N[C@H](C2)C3c2ccc(-c3ccccc3C)cc2)c1 (stereo partly specified) -19%
C[C@@H]1CN([C@H](C)CO)C(=O)c2cc(/C=C/c3ccccc3)cnc2O[C@@H]1CN(C)Cc1cccnc1 3.6% [at 21 µM]
COc1cc(CNCCN2CCOCC2)ccc1OCc1ccc(Cl)cc1Cl -59.2%
C[C@@H]1CN([C@H](C)CO)C(=O)c2cc(C#Cc3ccccc3)cnc2O[C@@H]1CN(C)C(=O)c1ccccn1 -6.46%
O=C(CN1C(=O)C2CC=CCC2C1=O)Nc1nccs1 (stereo unspecified) -9.37%
CN(C)CCCNC(=O)CC1C[C@H](C(=O)N2CCCCC2)[C@@]2(CCc3ccccc3)c3[nH]c4ccccc4c3CCN2C1=O (stereo partly specified) -11.9%
COc1ccc(-n2c(C)c([N+](=O)[O-])c3ccc(O)c(CN(C)C)c32)cc1 -13%
COc1cc(O)c(C(CC(=O)N2CCOCC2)c2ccc(N(C)C)cc2)c(OC)c1 (stereo unspecified) 4.72%
CNC[C@H]1Oc2ccc(NC(=O)CCN3CCOCC3)cc2C(=O)N([C@H](C)CO)C[C@H]1C -13.7% [at 21 µM]
C=CCN(c1ccc(C(=O)Nc2ccc3c(c2)OCO3)cc1)S(C)(=O)=O 28.3%
N#Cc1ccc(-c2ccc(C3[C@@H]4CN(S(=O)(=O)c5ccc(F)cc5)C[C@H]3N4)cc2)cc1 (stereo partly specified) -93.4%
Cc1cccc(S(=O)(=O)N2C[C@@H]3N[C@H](C2)C3c2ccc(-c3ccccc3C)cc2)c1 (stereo partly specified) -95.3%
CCCSc1nnc(Sc2nnnn2-c2ccccc2)s1 -36.7%
COc1ccc(CCN2C(=O)c3[nH]nc(-c4ccccc4O)c3C2c2ccccc2)cc1OC (stereo unspecified) 9.8%
COc1ccc(CCN2C(=O)CC(C(C)c3ccccc3)C2=O)cc1OC (stereo unspecified) 8.2%
CCCCN(C)Cc1c(C)[nH]c2ccccc2c1=O 10.8%
CC1(Cc2ccc(Cl)cc2)C(=O)Nc2ccc(-c3cccnc3)cc21 (stereo unspecified) -18.9%
COc1ccccc1-c1ccc([C@@H]2[C@@H](CO)N(C(C)=O)C23CN(C(C)=O)C3)cc1 -6.94%
CO[C@H]1CN(C)C(=O)c2cc(NC(=O)Nc3ccc(Cl)cc3)ccc2OC[C@H](C)NC[C@@H]1C 20.2%
CO[C@H]1CN(C)C(=O)c2ccc(NC(=O)c3ccc(-c4ccccc4)cc3)cc2OC[C@H](C)NC[C@@H]1C 5.16% [at 21 µM]
CCc1oc2c(C)c(O)ccc2c(=O)c1-c1ccc2ccccc2n1 12%
CC1CCCN(Cc2c(O)ccc3c4c(c(=O)oc23)CCCC4)C1 (stereo unspecified) 50.2%
N#Cc1ccc(Cn2c(=O)c(C#N)c3n(c2=O)CCC3)cc1 -13.7%
CC(C)Cn1cnc2c(N)nc3ccccc3c21 16.5%
Cc1cc(C)n(-c2ccc(Cl)c(C(=O)OCC(N)=O)n2)n1 -15%
Cc1ccc(C)c(NC(=O)c2nnn(Cc3ccccc3)c2N)c1 -13.6%
Cc1ccccc1NC(=O)Nc1ccccc1Br -20.9%
CC(C)(C)c1ccc(CCC2OCC(C[N+]3(C)CCOCC3)O2)cc1 (stereo unspecified) 5.53%
Clc1ccccc1CN1CCSCC1 6.01%
COc1ccc(-c2cc(N)n(S(=O)(=O)c3c(F)c(F)c(F)c(F)c3F)n2)cc1OC -103%
O=C(CCSc1nnc(-c2ccc(O)cc2)o1)N1CCOCC1 12.8%
NNS(=O)(=O)c1ccc(Cc2ncc(C(F)(F)F)cc2Cl)s1 33.5%
O=S(=O)(c1ccccc1)c1ncc(C(F)(F)F)cc1Cl -79%
CC(=O)N(c1cccc(C)c1)S(=O)(=O)c1ccc(Cl)cc1 30.1%
CC(C)NC(=O)N(C)C[C@H]1OCc2cnnn2CCCC(=O)N([C@@H](C)CO)C[C@H]1C 7.69%
Oc1ccc(/C=N/Nc2nc(-c3ccc(Cl)cc3)cc(C(F)(F)F)n2)cc1 -17.5%
O=C(CCC1CCCCC1)NCc1cccs1 -11.8%
Cn1cccc1C(=O)OCC(=O)Nc1ccc2c(c1)CCC2 10.5%
CCOc1ccc(N(C(=O)Nc2ccccc2)C2=NCCC2)cc1 24.3%
O=C(OCc1ccccc1)N1CCC2CC1c1cc(-c3ccc(F)cc3)ccc12 (stereo unspecified) 1.69%
CCOc1ccc(NS(=O)(=O)c2ccc3c(c2)oc(=O)n3C)cc1 -6.91%
COc1ccc(Cl)cc1NC(=O)CN1CCC(n2nnc3cc(C)ccc32)CC1 12.8%
O=C(Cc1ccc(-n2cccc2)cc1)NCc1cccs1 -20.2%
COc1cccc(OC)c1NC(=O)C1CCCN1C(=O)NCc1ccccc1 (stereo unspecified) 2.12%
O=C(NCC[C@@H]1CC[C@H](NS(=O)(=O)c2ccccc2)[C@@H](CO)O1)c1ccccc1F 18.5%
CCOC(=O)C1CCCN(C(=O)CSc2ccc(Br)cc2)C1 (stereo unspecified) -4.05%
CCCNC(=O)Nc1ccc2c(c1)C(=O)N(C)C[C@H](OC)[C@H](C)CN(CC1CCCC1)[C@@H](C)CO2 16.9%
O=C(Cc1ccccn1)N[C@H]1CC[C@H](CCn2cc(-c3ccccc3)nn2)O[C@@H]1CO -10.6%
CCNC(=O)C1(C)CCCN1Cc1ccccc1Cl (stereo unspecified) 44.3%
N#CC(C#N)=c1ccc2c(c1)NC1(CCCCC1)N=2 -10.6%
O=C(c1ccco1)N(Cc1ccc([N+](=O)[O-])cc1)c1ccc(Br)cc1 32.8%
C#CCN(C[C@@H]1[C@@H](OC(=O)NCC2CCCCC2)[C@@H](OC(=O)NCC2CCCCC2)Cn2c(=O)ccc(=O)n21)S(=O)(=O)c1ccc(C)cc1 -98.4%
COc1ccc(OCCCC(=O)OCC(=O)Nc2c(C)nn(-c3ccccc3)c2C)cc1 -6.1%
O=C(C[C@@H]1C=C[C@@H](NC(=O)Nc2ccc(C(F)(F)F)cc2)[C@H](CO)O1)NCc1ccccn1 -16.3%
C[C@@H]1CN([C@@H](C)CO)C(=O)CCCn2nncc2CO[C@@H]1CN(C)C(=O)NC1CCCCC1 3.28%
Cc1cc(C)c(C(=O)/C=C/c2ccc(C(C)C)cc2)c(=O)[nH]1 -29.3%
C[C@H]1CN([C@@H](C)CO)S(=O)(=O)c2ccc(C3=CCCC3)cc2O[C@H]1CN(C)Cc1cncnc1 11.6%
O=S(=O)(Nc1cc(Sc2ncn[nH]2)c(O)c2ccccc12)c1ccccc1 -96.2%
COc1ccc(NC(=O)N[C@@H]2CC[C@H](CCn3cc(-c4ccccc4F)nn3)O[C@@H]2CO)cc1 34%
O=C(Cn1ncc(Cl)c(Cl)c1=O)N1CCN(S(=O)(=O)c2ccc3ccccc3c2)CC1 -94.6%
O=C(Cn1ncc(Cl)c(Cl)c1=O)c1ccc2c(c1)OCCO2 -78.9%
Cc1ccc(NC(=O)Cn2ncc(Cl)c(Cl)c2=O)cc1S(=O)(=O)N1CCCCC1 -92.6%
O=C(Cn1ncc(Cl)c(Cl)c1=O)c1ccc(Cl)cc1 -107%
C[C@H](CO)N1C[C@H](C)[C@@H](CN(C)Cc2cccnc2)Oc2cc(C#CC3CCCCC3)ccc2S1(=O)=O -75.6%
Cc1noc(C)c1NC(=O)N(C)C[C@@H]1Oc2ccc(NS(=O)(=O)c3cn(C)cn3)cc2C(=O)N([C@@H](C)CO)C[C@@H]1C 8.74%
CN=C1c2cc3cc(OC)ccc3n2CCN1Cc1ccccc1 42.6%
Cc1cc(N2CCN(C)CC2)nc(=S)[nH]1 -14.8%
COc1cc(OC)cc(C(=O)N[C@H](C(=O)OCC(=O)NC(=O)NC(C)(C)C)C(C)C)c1 -10.6%
OC[C@H]1[C@@H](c2ccc(C#CC3CCCC3)cc2)[C@@H]2CN(CCC(F)(F)F)CCCCN12 -96.1%
N#C[C@@H]1[C@H](c2ccccc2C2=CCCCC2)[C@H](CO)N1C(=O)Cc1ccncc1 4.27% [at 21 µM]
NC(=O)c1oc2ccccc2c1NC(=O)C1CC(=O)N(c2ccccc2)C1 (stereo unspecified) 42.6%
